Inconclusive results are not listed. Entries that show only a call come without a potency. The source made the active and inactive calls. Calls come from the whole dose curve; as a rule, active = well fitted cell-killing curve with a large enough effect in the repeat runs; inconclusive = weak or mixed curves, or effect the other way; inactive = flat fitted curve, though single readings scatter.
test: cAMP Responsive Elements (CRE) small molecule antagonists, cell-based qHTS assay: qHTS cell viability counter screen (AID 2060913); conditions: CRE-bla HEK293T viability, CellTiter-Glo luminescence, 5 h; series mostly up to 92.4 µM; note: nearly all actives have a fitted effect of over 40% in size
Method in brief: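 CRE-bla HEK293T cells (2,000/well, 18 h) given compound plus NKH477 0.25 uM final for 3 h at 37C; viability counter-screen by CellTiter-Glo luminescence in same wells after 30 min.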

SMILES	Potency
CCCC/C=C\CCCCCCCCCC=O	inactive
Nc1ccc2c3c(cccc13)-c1ccccc1-2	inactive
Nc1ccc(N=Nc2ccccc2)c(N)c1	inactive
COc1nc(N)nc2c1ncn2[C@@H]1O[C@H](CO)[C@@H](O)[C@@H]1O	inactive
CC(O)Cn1cnc2c1c(=O)n(C)c(=O)n2C (stereo not given)	inactive
Cc1cc(C(C)(C)C)c(O)c(C)c1Cn1c(=O)n(Cc2c(C)cc(C(C)(C)C)c(O)c2C)c(=O)n(Cc2c(C)cc(C(C)(C)C)c(O)c2C)c1=O	inactive
CC(C)C[C@H](NC(=O)CNC(=O)[C@H](Cc1ccc(O)cc1)NC(=O)[C@H](CO)NC(=O)[C@H](Cc1c[nH]c2ccccc12)NC(=O)[C@H](Cc1cnc[nH]1)NC(=O)[C@@H]1CCC(=O)N1)C(=O)N[C@@H](CCCN=C(N)N)C(=O)N1CCC[C@H]1C(=O)NCC(N)=O (stereo in doubt)	inactive
CCCCC1C(=O)N(c2ccccc2)N(c2ccccc2)C1=O	inactive
O=Cc1ccc(Cl)c([N+](=O)[O-])c1	inactive
O=C1CCCCC1	inactive
ClCCl	inactive
Cc1cccc(C)c1NC(=O)CC12CCCN1CCC2	inactive
N#Cc1ccccc1	inactive
O=C1CCCc2c1cc1ccc3cccc4ccc2c1c34	inactive
CCCOc1ccc2c(c1)CC[C@@H]1[C@@H]2CC[C@]2(C)C(OC)CC[C@@H]12 (stereo not given in full)	inactive
C=CC(=O)OCCCCCCOC(=O)C=C	inactive
Cc1ccnc2ccccc12	inactive
CCN(CC)C(=O)N1CCN(C)CC1	inactive
CCN(CC)CCNc1ccc(CNC=O)c2sc3ccc(OC)cc3c(=O)c12	inactive
O=C(O)CCCCCCCCCCCC(=O)O	inactive

SMILES	Potency
Cc1cc(C(=C2C=CC(=Nc3ccc(S(=O)(=O)O)cc3S(=O)(=O)O)C=C2)c2ccc(Nc3ccc(S(=O)(=O)O)cc3)cc2)ccc1N	inactive
O=C(O)CCCCCCCCC(=O)O	inactive
O=C1OC(c2ccc(O)cc2)(c2ccc(O)cc2)c2ccccc21	inactive
CCCC(=O)OCOC(=O)C1=C(C)NC(C)=C(C(=O)OC)C1c1cccc(Cl)c1Cl (stereo not given)	inactive
O=C(O)c1cccc(C(=O)O)c1	inactive
CCOCCC(=O)OCC	inactive
Cc1ccc(O)c(C(C)(C)C)c1	inactive
Oc1ccc(/C=C/c2cc(O)cc(O)c2)cc1	inactive
O=C(O)/C=C/C(=O)O	inactive
COCN(COC)c1nc(N(COC)COC)nc(N(COC)COC)n1	inactive
CCN(CC)c1cccc(O)c1	inactive
O=c1cc[nH]c(=O)[nH]1	inactive
C=COCC(C)C	inactive
Nc1ccc(S(=O)(=O)c2ccc(N)cc2)cc1	inactive
CSc1ccc2c(c1)C(N1CCN(C)CC1)Cc1ccccc1S2 (stereo not given)	inactive
O=Cc1ccc(Cl)cc1	inactive
COC(=O)[C@H]1[C@H]2C[C@@H]3c4[nH]c5cc(OC)ccc5c4CCN3C[C@H]2C[C@@H](OC(=O)c2cc(OC)c(OC)c(OC)c2)[C@@H]1OC	inactive
O=C1[C@H]2CCCC[C@H]2C(=O)N1CCCCN1CCN(c2nsc3ccccc23)CC1	inactive
C1COC(NC(C2CC2)C2CC2)=N1	inactive
OCCC1CCCCN1 (stereo not given)	inactive

Source: PubChem BioAssay (Tox21)
